# Shown are actives, neighbours in structure and some others; about 21% of the full set was active somewhere.
# Shiga inhibitor = A qHTS for Small Molecule Inhibitors of Shiga Toxin. 290,000 compounds, 9.2% hits. Vero cells, Shiga toxin protein synthesis inhibition reporter. inhibition, % at 38.7 µM; in the data active = inhibition mostly above about 28%, no sharp cut-off; inactive = mostly below about 43%; note: 0% is about no effect
# Pf growth 96h = Primary qHTS for delayed death inhibitors of the malarial parasite plastid, 96 hour incubation; P. falciparum luciferase reporter growth, 96 h; 320,000 compounds, 6.9% hits; Potency, µM (doses to about 28.7 µM), inactives show at the highest dose activity change, negative = inhibition, actives largely listed as inhibitors; note: potency is the fitted concentration of half-maximal effect; % is set by controls: 0 for no effect and ±100 for the full control effect
#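 Cell-based qHTS: luciferase-tagged P. falciparum in erythrocytes (2% hematocrit, 0.05% parasitemia final) incubated with compounds for 96 hours, 37 C, 5% CO2; luciferase detection reagent then added and luminescence measured.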
# CHX counter = Cycloheximide Counterscreen for Small Molecule Inhibitors of Shiga Toxin; 300,000 compounds, 12% hits; cell reporter, cycloheximide protein synthesis inhibition counterscreen; max response, %; in the data active = max response mostly above about 13%, no sharp cut-off; inactive = mostly below about 14%; note: read at 38.3 µM for the half of the compounds with a filed dose; 0% is about no effect
# AMA1-RON2 inh = qHTS for Inhibitors of AMA1-RON; Towards Development of Antimalarial Drug Lead: Primary Screen; Plasmodium falciparum AMA1 (3D7) - RON2 peptide interaction; AlphaScreen AMA1-biotinylated RON2 peptide binding; Potency, µM (highest dose often 58.2 µM), inactives show top-dose activity change, negative = inhibition, most hits filed as inhibitors; 360,000 compounds, 0.2% hits;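 note: potency is the fitted concentration of half-maximal effect; 0% = vehicle wells and -100% = peptide control; nearly all actives have a fitted effect of over 45% in size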
#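 AMA1 (3D7) with his tag at 25 nM final met compounds first, then biotinylated RON2 peptide at 25 nM; detection used donor plus acceptor beads, 10 µg/mL apiece, read by AlphaScreen after 30 min at room temperature.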
# Pf growth 48h = Primary qHTS for delayed death inhibitors of the malarial parasite plastid, 48 hour incubation. P. falciparum luciferase growth in erythrocytes, 48 h. AID 504832, 2011. Potency, µM (doses to about 28.7 µM), without a hit: at the highest dose activity change, negative = inhibition, hits mostly inhibitors. 310,000 compounds, 5.9% hits; note: potency is the fitted concentration of half-maximal effect; % is set by controls: 0 for no effect and ±100 for the full control effect
#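 Read-out is firefly luciferase luminescence from an integrated reporter in P. falciparum, so falling signal marks reduced parasite growth. Infected erythrocytes were at 2% hematocrit and 0.1% parasitemia (final) in Albumax-supplemented RPMI 1640.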
# HCV inh = qHTS Assay for Inhibitors of Hepatitis C Virus (HCV); Huh7.5.1 HCVcc-Cre infection, luciferase reporter, 44 h; Potency, µM (doses to about 41.8 µM), without a hit: at the highest dose activity change, negative = inhibition, actives largely listed as inhibitors; 340,000 compounds, 3.4% hits; note: potency is the fitted concentration of half-maximal effect; % is set by controls: 0 for no effect and ±100 for the full control effect
#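 Antiviral activity was scored by luciferase reporter output from cells infected with HCVcc-Cre (~0.5 moi) in presence of compound, 44 h infection period, cells seeded 1,000/well 4 h prior.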
# Active calls of the source: *; ? = inconclusive; · = no result shown; + = active, no number; [ ] = dose if it differs, or a comment. Unless noted, calls come from the whole dose curve; as a rule, active = well fitted curve in the direction sought with a large enough effect; inconclusive = small, poorly fitted or top-dose-only effect, or another doubt; inactive = no such curve, though single readings can be large; an effect the other way counts as inactive or inconclusive.
SMILES,Shiga inhibitor,Pf growth 96h,CHX counter,AMA1-RON2 inh,Pf growth 48h,HCV inh
Cc1ccc(NC(=O)c2ccc3nc(N4CCOCC4)sc3c2)c(Cl)c1,4,-11%,16*,-1%,44%,5%
CN1CCN(S(=O)(=O)c2ccc(CNC(=O)c3ccccc3)s2)CC1,-8,?,-2,-10%,-16%,-1%
O=[N+]([O-])c1ccccc1Oc1cnc2ccccc2n1,-3,-4%,2,-16%,3%,-5%
Cc1ccc(C(=O)NCC(=O)Nc2ccncc2)s1,-9,15%,1,0%,7%,8%
Cn1cccc1C(=O)NC(=O)COC(=O)c1ccc(O)cc1,23,-4%,19,-6%,·,15%
COc1ccc(C(=O)CCC(=O)Nc2cccnc2)cc1,-11,16%,15,13%,4%,11%
CCc1ccc(NC(=O)CCc2c(C)nn(-c3ccc(N4CCCCC4)nn3)c2C)cc1,81*,55%,49*,-11%,11%,?
CCN(CC)S(=O)(=O)c1cccc(C(=O)Nc2nnc(C)s2)c1,-8,308%,19,23%,30%,-13%
Cc1ccc(NC(=O)CSc2n[nH]c(-c3ccncc3)n2)cc1C,46,-23%,5,-18%,12µM*,-13%
O=C(O)c1ccc(NS(=O)(=O)c2cccc(C(=O)Nc3ccccc3[N+](=O)[O-])c2)cc1,-4,0%,6,-3%,4%,14%
C=CCNC(=S)NNC(=O)c1csc(CC)c1,19,40%,8,80%,47%,20%
Cc1ccnc(N=O)c1,·,·,·,13%,·,8%
COc1ccc(/C=C/C(=O)NC(=S)Nc2ccccc2C(=O)NC2CCCCC2)cc1,-9,23%,-1,13%,3%,25µM*
CCCCn1c(N)c(N(CCOC)C(=O)CSc2nnc(-c3ccc(F)cc3)n2N)c(=O)[nH]c1=O,·,5%,·,-1%,15%,18%
CC(=O)Nc1ccc(-c2ccnc3c2CC(C(=O)NCC2CCOCC2)O3)cc1 (stereo unspecified),·,·,·,19%,·,·
Cc1cccc(S(=O)(=O)Nc2ccc(-n3c(C)nc4ccccc4c3=O)cc2)c1,·,-15%,·,1%,?,1%
CSCCC(NC(=O)c1ccco1)c1nc2ccccc2[nH]1 (stereo unspecified),12,-30%,1,-4%,-15%,8%
CC(=O)N(C)c1ccc(NC(=O)c2ccc([N+](=O)[O-])cc2Cl)cc1,66*,13%,17,-9%,23%,-2%
CN(c1ccccc1)c1ccc(/C=N/NC(=O)CC#N)cc1,58*,-18%,28*,-1%[2.32 µM],-20%,?
CCOc1ccccc1-n1c(SCC(=O)N2CCCc3ccccc32)nnc1-c1cccnc1,-25,?,-5,10%,?,?
O=[N+]([O-])c1cc(-c2cnc3ccccc3n2)ccc1Oc1ccc(F)cc1,81*,67%,53*,-8%,14%,-16%
O=C(c1cc2ccccc2oc1=O)N(Cc1cccs1)C1CCS(=O)(=O)C1 (stereo unspecified),144*,·,47*,-8%,-3%,7%
O=S(=O)(c1cnc(Cl)c(Br)c1)N1CCN(c2ncccn2)CC1,-5,?,-2,-7%,74%,-8%
COc1cc(CC2COC(c3ccc(O)c(OC)c3)C2COC(C)=O)ccc1O (stereo unspecified),-10,10µM*,-2,?,-12%,24%
Cc1ccc(CCNC(=O)C(C)n2nc(C)c3c(C)n(-c4ccccc4)nc3c2=O)cc1 (stereo unspecified),6,?,-9,-11%,-14%,-13%
SMILES,Shiga inhibitor,Pf growth 96h,CHX counter,AMA1-RON2 inh,Pf growth 48h,HCV inh
O=c1c2ccccc2nc(-c2cccs2)n1-c1ccc2ccccc2c1,+,?,29*,-20%,-3%,1%
COc1ccc(C=Cc2ccc3ccccc3n2)c(OC)c1,·,·,·,75%,·,·
COc1ccc(Nc2nc3ccccc3n3cnnc23)cc1,-7,·,-2,19%,-16%,20µM*
CCC(C)c1ccc(NC(=S)N2CCN(C(=O)C3CCCO3)CC2)cc1 (stereo unspecified),-3,7%,1,6%,-1%,-18%
CCOC(=O)CNC(=O)CSc1ncnc2c1cnn2-c1ccccc1,-6,-3%,9,-6%,13%,4%
COc1ccc(N2CCN(C(=O)CSc3nnc4n3C(C)(C)Cc3ccccc3-4)CC2)cc1,33,?,7,-2%,12µM*,?
COc1cccc(-c2cnc(C(O)c3ccc(-c4ccccc4)cc3)[nH]2)c1 (stereo unspecified),·,·,·,1%,·,·
Cc1cc(C(=O)NNC(=O)[C@H](C)NC(=O)c2ccc(Br)cc2)c(C)o1,·,·,·,37%,·,-2%
CC(=O)Nc1cccc(NS(=O)(=O)c2c(C)noc2C)c1,·,·,·,-13%,·,21%
COc1cc(C=C2C(=O)c3ccccc3C2=O)cc(OC)c1OC,34,-13%,9,-3%,19%,23%
COc1ccc(N2CCN(C(=O)c3oc4ccccc4c3NC(=O)Cc3cccc(OC)c3)CC2)cc1,-12,0%,-3,?,?,?
Cc1ccc2nc(N(CCCN(C)C)C(=O)c3ccc(S(=O)(=O)N(C)C)cc3)sc2c1,-5,-28%,-2,12%,-12%,19%
CCN(Cc1nc2ccccc2c(=O)[nH]1)C(=O)c1cccc(S(=O)(=O)N2CCc3ccccc32)c1,·,?,·,39%,10µM*,?
Cc1cccc(-c2cc3nc(C)cc(=O)n3[nH]2)c1,·,·,·,1%,·,·
CCN(CC)c1ccc2nc3ccccc3[n+](CC)c2c1,-9,?,-7,?,0%,6.3µM*
O=C(CSc1nc2ccccc2o1)N/N=C/c1ccccc1,61*,-10%,25*,95%,90%,2%
CN1/C(=C\C(=O)c2ccccc2Cl)c2ccccc2CC1(C)C,-8,37%,14,?,?,9%
Cc1c2cnn(CC(=O)NCCN3CCOCC3)c(=O)c2c(C)n1Cc1ccccc1F,·,·,·,14%,·,2%
COc1cccc(NS(=O)(=O)NC(=O)c2c(C)[nH]c3ccccc23)c1,30*,?,31*,-8%,31%,7%
COc1cc(Cl)c(NC2=CC(=O)C(=O)c3ccccc32)c(OC)c1,·,?,·,-18%,0.37µM*,16µM*
O=c1[nH]c(/C=C\c2ccccc2F)nc(O)c1[N+](=O)[O-],·,13µM*,7,6%,-9%,17%
Cc1cc(=O)[nH]c(N/N=C/c2ccc([N+](=O)[O-])cc2)n1,18,?,8,·,-2%,·
CCCNC(=O)c1ccc(N2CCC3(CC2)CC(c2cccc(Br)c2)=NO3)c(NC(=O)c2cccc(OC)c2)c1,·,8.3µM*,·,-3%,?,?
OCc1ccc2c(c1)c(-c1ccc3c(c1)OCCO3)c(-c1ccccc1)n2-c1ccccc1,·,4.7µM*,·,?,?,?

# Screening data: PubChem BioAssay, National Center for Advancing Translational Sciences (NCATS)
